TDP1 cell noCPT = qHTS for Inhibitors of human tyrosyl-DNA phosphodiesterase 1 (TDP1): qHTS in cells in absence of CPT | DT40 Tdp1-/- hTDP1 cells, no CPT, ATP luminescence, 48 h | Potency, µM (doses to about 46.2 µM), for inactives: at the highest dose activity change, negative = growth inhibition, hits mostly inhibitors | actives 15% (n = 420,000); note: potency is the fitted concentration of half-maximal effect; nearly all actives have a fitted effect of over 55% in size
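No-CPT arm: Tdp1-/-;hTDP1 DT40 cells (400/well) plus compounds, incubated ≥48 hr at 37 °C. Readout CellTiter-Glo luminescence.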
TDP1 cell CPT = qHTS for Inhibitors of human tyrosyl-DNA phosphodiesterase 1 (TDP1): qHTS in cells in presence of CPT. chicken DT40 Tdp1-/-;hTDP1 cells + 20 nM CPT, ATP luminescence, 48 h. Potency, µM (top dose mostly 46.2 µM), without a hit: top-dose activity change, negative = growth inhibition, actives largely listed as inhibitors. actives 12% (n = 420,000); note: potency is the fitted concentration of half-maximal effect; nearly all actives have a fitted effect of over 55% in size
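Chicken DT40 Tdp1-/- cells stably complemented with human TDP1 were seeded at 400 cells/well in medium containing 20 nM camptothecin, exposed to pin-transferred compounds, and grown at 37 °C for at least 48 hr. Viability was read as ATP luminescence.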
IL-1B inflam inh = qHTS for Inhibitors of Inflammasome Signaling: IL-1-beta AlphaLISA Primary Screen. THP-1 LPS/ATP IL-1B secretion, AlphaLISA, 16 h; hits give low values. actives 4.7% (n = 360,000). AID 743279, 2014. activity change, % at 57.5 µM; in the data active = activity change below about -50%; inconclusive = mostly about -30% to -49%
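Secreted IL-1B measured by AlphaLISA bead assay after 16 h compound exposure of THP-1 cells; compounds (final up to 57.5 uM) added 1 h before LPS (250 ng/mL) and ATP (1.25 mM) stimulation; lower signal means less secretion.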
HT1080-NT tox = qHTS for induction of synthetic lethality in tumor cells producing 2HG: qHTS for the HT-1080-NT fibrosarcoma cell line; actives 1.6% (n = 360,000); HT-1080-NT fibrosarcoma viability, CellTiter-Glo ATP luminescence, 48 h; Potency, µM (series often up to 46.1 µM), for inactives: at the top dose activity, negative = less viability, actives largely listed as cytotoxic; AID 686970, 2013;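 note: NT is the 2HG producing partner of a matched IDH1 knockdown line; potency is the fitted concentration of half-maximal effect; 0% = DMSO-treated cells and -100% = media-only wells without cells; nearly all actives have a fitted effect of over 55% in size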
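Luminescent CellTiter-Glo readout after 48 hours of compound exposure at 37 degrees C defined viability of HT-1080-NT cells. Activity was normalized to DMSO wells and cell-free media wells; concentration-response curves were fitted and assigned curve classes.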
12-LOX inh = Primary qHTS assay for inhibitors of human arachidonate 12S-lipoxygenase (ALOX12): Round 2; Polyunsaturated fatty acid lipoxygenase ALOX12 (Homo sapiens), P18054; purified 12hLO, xylenol orange hydroperoxide absorbance; Potency, µM (doses to about 108 µM), for inactives: at the top dose activity change, negative = inhibition, usual class: inhibitors; actives 1.1% (n = 580,000); AID 1671190, 2021; note: potency is the fitted concentration of half-maximal effect
Target sequence (P18054 whole entry, looked up): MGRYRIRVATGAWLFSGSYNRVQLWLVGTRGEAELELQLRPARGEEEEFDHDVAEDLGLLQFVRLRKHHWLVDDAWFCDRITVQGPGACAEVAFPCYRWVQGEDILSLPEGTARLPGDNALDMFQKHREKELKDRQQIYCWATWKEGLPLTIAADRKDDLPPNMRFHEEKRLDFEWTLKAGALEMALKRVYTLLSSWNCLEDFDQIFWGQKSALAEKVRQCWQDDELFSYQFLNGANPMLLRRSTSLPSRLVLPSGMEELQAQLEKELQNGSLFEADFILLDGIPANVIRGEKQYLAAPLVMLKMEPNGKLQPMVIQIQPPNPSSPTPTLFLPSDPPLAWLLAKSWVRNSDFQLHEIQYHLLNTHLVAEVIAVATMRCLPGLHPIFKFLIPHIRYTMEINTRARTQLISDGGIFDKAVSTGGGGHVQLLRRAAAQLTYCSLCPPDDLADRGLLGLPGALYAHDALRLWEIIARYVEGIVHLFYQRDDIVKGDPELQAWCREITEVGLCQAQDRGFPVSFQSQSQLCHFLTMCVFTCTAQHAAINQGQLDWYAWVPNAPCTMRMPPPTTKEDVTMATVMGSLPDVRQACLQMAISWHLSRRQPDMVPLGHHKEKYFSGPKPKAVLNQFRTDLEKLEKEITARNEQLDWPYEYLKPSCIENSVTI
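Hydroperoxide product was detected by ferrous iron/xylenol orange as the 573 to 405 nm absorbance ratio. Arachidonic acid at 40 uM (final) was turned over for 30 min at room temperature by 150 nM human 12hLO, pH 7.0 Hepes buffer, after 15 min compound preincubation.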
HT1080 IDH1KD tx = qHTS for induction of synthetic lethality in tumor cells producing 2HG: qHTS for the HT-1080-IDH1KD cell line; Potency, µM (doses to about 46.1 µM), without a hit: at the top dose activity, negative = toxicity, usual class: cytotoxic; actives 2% (n = 360,000); HT-1080 IDH1 knockdown viability, ATP luminescence, 48 h;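 note: potency is the fitted concentration of half-maximal effect; 0% = DMSO wells and -100% = cell-free medium wells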
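In this qHTS, HT-1080 cells depleted of IDH1 are exposed for 48 h at 37 °C to compound titrations. Toxicity is scored from CellTiter-Glo luminescence, with DMSO as full viability and medium alone as none.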
An asterisk follows results filed as active; [ ] = remark or other dose. Only a selection was taken, and hits are over-represented in it overall. Unless noted, calls come from the whole dose curve; as a rule, active = well fitted curve in the direction sought with a large enough effect; inconclusive = small, poorly fitted or top-dose-only effect, or another doubt; inactive = no such curve, though single readings can be large; an effect the other way counts as inactive or inconclusive. Unless noted, % is set by controls: 0 for no effect and ±100 for the full control effect.

CSc1sc(-c2ccnc(SCCS(C)(=O)=O)n2)c(-c2ccccc2)c1C#N was read as TDP1 cell noCPT 18.4µM*, TDP1 cell CPT inconclusive, IL-1B inflam inh 65.7, HT1080-NT tox -14.8%, 12-LOX inh 0.0% and HT1080 IDH1KD tx -9.7%.
Screening Clc1ccccc1Nc1nc(-c2ccncc2)nc2ccccc12 returned TDP1 cell noCPT 16.4µM*, TDP1 cell CPT 29.1µM*, IL-1B inflam inh -1.9, HT1080-NT tox -3.6%, 12-LOX inh inconclusive and HT1080 IDH1KD tx -8.1%.
O=C(/C=C/c1ccc([N+](=O)[O-])cc1)c1ccccc1 was read as 12-LOX inh 1.2%.
Screening COc1ccc(C(=O)Nc2ccc(OCc3ccccc3)cc2)cc1[N+](=O)[O-] returned TDP1 cell noCPT 2.2%, TDP1 cell CPT inconclusive, IL-1B inflam inh -0.1, HT1080-NT tox -19.9%, 12-LOX inh 3.4% and HT1080 IDH1KD tx -24.2%.
`COc1ccc(Cc2c(-c3ccco3)nc3ccc(Cl)cn23)c(C)c1` gave TDP1 cell noCPT inconclusive, TDP1 cell CPT inconclusive, IL-1B inflam inh -4.2, HT1080-NT tox -24.4%, 12-LOX inh inconclusive and HT1080 IDH1KD tx inconclusive.
Screening CC(=O)Nc1ccc(OC(=O)c2ccccc2O)cc1 returned TDP1 cell noCPT inconclusive and TDP1 cell CPT 0.581µM*.
CCc1oc2ccccc2c1/C=C/C(=O)NC1CCCC1 was read as 12-LOX inh -7.4%.
`CN(CCc1ccccc1)CC[C@@H]1CC[C@H](O)[C@@H](C(=O)N(C)Cc2ccccc2)O1` gave 12-LOX inh -0.4%[176 µM].
Screening COc1ccc(NC(=O)CSCc2cc(=O)c3cccc(F)c3[nH]2)cc1 returned 12-LOX inh -3.4%.
Screening COc1ccccc1N1CCN(C(CNS(=O)(=O)c2ccccc2)c2cccnc2)CC1 (configuration not stated) returned TDP1 cell noCPT 18.4µM*, TDP1 cell CPT 23.1µM*, IL-1B inflam inh 13.9, HT1080-NT tox -1.7% and HT1080 IDH1KD tx -5.4%.
`CCc1ccc(C(O)(CNCc2ccccc2)c2ccccc2)cc1` (configuration not stated) gave TDP1 cell noCPT 20.6µM*, TDP1 cell CPT 23.1µM*, IL-1B inflam inh -10.4, HT1080-NT tox -12.2%, 12-LOX inh -1.4% and HT1080 IDH1KD tx -1.2%.
`CCCCC(O)(c1ccc(OC)cc1)C(CN1CCOCC1)c1ccccc1` (configuration not stated) gave TDP1 cell noCPT 23.1µM*, TDP1 cell CPT 18.4µM*, IL-1B inflam inh inconclusive, HT1080-NT tox inconclusive, 12-LOX inh inconclusive and HT1080 IDH1KD tx inconclusive.
For CNC(=O)c1ccccc1Sc1ccc2c(/C=C/c3ccccn3)n[nH]c2c1 the results were TDP1 cell noCPT 2.66µM* and TDP1 cell CPT 4.22µM*.
For CN(Cc1ccccc1)Cc1cc(CC2(NCc3ccc(F)cc3)COC2)no1 the results were 12-LOX inh 18.2%[176 µM].
